These results are taken from PubChem BioAssay AID1508600 (Functional Genomics Laboratory (NCATS/FGL), 2020).

Out of some 53,000 sequences screened, about 3,700 (7%) were called active. Many of the other results were omitted from the sample, so actives are more common in it than they were. A number with no mark means an inactive call.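 How the source made its calls: active means gene knockdowns whose robust z-score for IL-1 alpha signal is at least 2 or at most -2, so actives lie on both sides; inactive means the rest.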

A short description of the test: Components of the Cytosolic LPS Sensing Pathway: Gene Identification via Genome-wide siRNA Screen.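 Further: robust z of the log signal after scaling to non-targeting control siRNA wells of the plate.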 Conditions: RAW264.7 macrophages, IL-1a HTRF, actives lie on both sides, screened at 100 nM (by protocol), cells primed 5 h with Pam3CSK4 first. The procedure, abridged: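 Read-out: IL-1a HTRF on supernatant, divided by plate negative-control median ×100, log-transformed and converted to robust z-score. Cells were RAW264.7 given 100 nM siRNA, Pam3CSK4-primed 5 hours, then LipidA-transfected 24 hour.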
On the technique in general: TR-FRET usually uses a lanthanide donor and a delayed reading to cut background.
Regarding GGAACAUCCAGUCUCUCACTT against Fbxo31, the z-score was 0.244.

On to CGUGUGUUUUACCCUAAAATT against Zfp947, for which the z-score was 0.404.

On to GGAAAAUUACAGAAUUGGATT against Dnali1, for which the z-score was 0.323.

For GGCACUUUCGGGAAUUCACTT against Nup160, the z-score was -2.5 (active).

Take CGCUCCAUUGCUCAGUAUUTT against Vtn: the z-score was 1.63.

In the case of GCACAAGCGUGGAACACAUTT against Dctn2, the z-score is 0.702.

As for GGACGUAGAAGUUUGGGAGTT against Nupl2, the z-score is 1.39.

With CCUUGUUUUUCACAAAUCATT against Usp7, the z-score was -0.182.

For GGUCAGAGUGCCUCUUGAATT against Slc7a5, the z-score was -0.8.

On to GCAAUGCUCUAAUCCACUCTT against Npas4, for which the z-score was 0.654.

As for CGUGUUCAGCGUAGAAACUTT against Ttll1, the z-score is 0.283.

As to GGUUGCUCACUCAUUUAACTT against Pa2g4, the z-score was 2.18 (active).

As for GGAAGGUAAAUGUCUGCUCTT against Selenok, the z-score is 0.289.

With GCCGUGCAACACUUCUACATT against Esrrb, the z-score was -0.471.

Turning to GGCCAUUAAUUACUACGAGTT against Ttc21a, the z-score is 0.368.

Consider GGGAAAACAGGUACGACUGTT against Odf1, for which the z-score is -0.743.

GGCAUCAAGUUCUAUCUGUTT against Slc6a11: the z-score is -0.704.

In the case of GGGACUAGACUUCUUCGGATT against Ddx52, the z-score is 0.186.

Turning to GGUGGAAUUUUCAACUUACTT against Nkx3-1, the z-score is 5.36 (active).

For the sequence GUUGAUGGAAACCAUGGAATT against Phf11d, the z-score is -0.504.

On to “GGGCUGGGUCUUCAUAAUUTT against 6330549D23Rik”, for which the z-score was 1.14.

For GGAGAGAUGGUAUUGUUGGTT against Olfr1298, the z-score was -0.0094.

With GGAAGUCUACAAGUGGCCATT against Nr1d1, the z-score is -0.467.

Consider CCGACUGCUCGUAAAUUCATT against Ndufa12, for which the z-score is 2.79 (active).

With GCUCAUCUUAUCCUCUAAGTT against Cts7, the z-score is 0.391.

GGAAGGGUUUGUUUGUUUATT against Nkiras1: the z-score was 1.55.

For GCACUUCGAAGAAAUAAAATT against Ahsa2, the z-score was 0.396.

With GGGAAGAUGUGAUGUCUUUTT against Rab29, the z-score was -0.556.

With GGGACUCAACCUAUAUCUUTT against Gnpat, the z-score was 0.118.

As to GGACAAUUAACGAUCCCACTT against Pdxp, the z-score was -2.58 (active).

Take CCUUAAACUUGGCCGAGGUTT against Trmt112: the z-score is 0.748.

GGUAAAUAGCUGUCUUGGCTT against Cerk: the z-score is -0.622.

Consider GGAAAUCAGAGAGAAGAUGTT against Nubp1, for which the z-score is -1.53.

Consider GCCCUGCACCAGAAAAACATT against Stk40, for which the z-score was -0.662.

For CCCUCAAAGUCAUUUCAAATT against Cfap43, the z-score is -1.61.

For “GGCGAGAAACCUUUCAGAUTT against Zic4”, the z-score was 4.72 (active).

As for GGAGAUGAGCUGUAUGUGATT against Nudt19, the z-score was 0.862.

GGACAAGAUUCUAAACUGCTT against Wdr37: the z-score is 1.03.

Take GGAAUUCUCUAUACCAAGATT against P2ry10b: the z-score is 0.51.

For the sequence GCUGAUCAAAUUGGCCUGUTT against Olfr984, the z-score was -0.703.

GCAAUGAGUACUAUCAUACTT against Gnal: the z-score is -2.71 (active).

With GGUGGCCAAGAAUGUGAAUTT against Cxcl17, the z-score was 1.38.

In the case of GGAUAUUCACUUUCAUAUGTT against Gulp1, the z-score was 1.25.

Consider GAUAAUGGUCACUAAAUCUTT against Vmn1r4, for which the z-score is -1.65.

Regarding GGAGAUUCAGAAGAUCCUCTT against Isoc2b, the z-score is 2.49 (active).

As for GCACUUUAAGAGACAAUGUTT against Gpr63, the z-score is 0.302.

Take GGUACUCUCAUUAUCUUUCTT against Tlr8: the z-score is -0.217.

Turning to GGUUCUUUCGAGAAUGGACTT against Nod1, the z-score is -0.145.

As to CCACUUAAAAUUCAUUCCUTT against Arl6ip1, the z-score is -0.21.

Take GGAUCUCGAGCUGACAGAATT against Arhgap33os: the z-score is 1.31.

As to GGCAGCAGGAUGCAGAAAUTT against Ngef, the z-score is -2.43 (active).

Turning to GGAGGCUGCAAUAGAGGAGTT against Defa20, the z-score is 1.23.

Regarding GGAUAUCAUAUUUUCUCAGTT against Fam71d, the z-score is 0.0644.

For the sequence GGACUUUGUCACCAUGACGTT against Pef1, the z-score is 0.105.

Turning to GGUAAUAAACGGUAAAUUGTT against B430306N03Rik, the z-score was -0.763.

As to CCCUCUUUACCAGUAUUACTT against Pla2g5, the z-score is 0.287.

For the sequence GCUCGCCUGCAUUUCAUCATT against Pank4, the z-score is 3.3 (active).

As for GGAGGAUAUAAAAAAGAAGTT against L2hgdh, the z-score is 0.00317.

For the sequence GGGUCAACUACUCACACUGTT against Crhr2, the z-score was 0.78.

In the case of GCCAGAAGACUGUAUACCATT against Rp9, the z-score is -0.0396.

In the case of GGAUCAACCUAGAAGCUUGTT against Strada, the z-score was -0.192.

Take GCCUCAUUAUAAAUCACACTT against Bclaf3: the z-score was 0.752.

As to UACCAGAAGUACCUGUCCCTT against Lbx1, the z-score was 3.33 (active).

For GGUAAUGAGCAGAUGAAGCTT against Sgta, the z-score is 0.622.

In the case of GGCUACCAUAGGUUUUAAUTT against Serinc4, the z-score was 0.946.

Regarding GGUAUGGAAGACAAAACCUTT against Nlrp1a, the z-score is 0.61.

Take GGUGAAACCCUGAAAGUCCTT against Tmem154: the z-score was -0.169.

As to CCUACGACUUCUACUACAUTT against Chst8, the z-score is 1.69.

For “GCUGGUUUUGAACUGUACATT against Flt4”, the z-score was 0.155.

Regarding GGUAGAGGUUAUAUAGGCATT against Ms4a6d, the z-score was 0.282.

Take GGUGGUUGAACAUAAGACUTT against Zfp688: the z-score is 1.27.

For the sequence GGUCAGAGCUCUGGACAAATT against Hsd3b1, the z-score was 4.24 (active).

On to GGAGAAGAACUAAAACUUATT against Bbs7, for which the z-score is 0.846.

As for GAUUUGGUGUCUGCCGAGATT against Prrt1, the z-score is 1.73.

Take GGCAAGAAAAAUCAGAUUGTT against Cyld: the z-score is 3 (active).

With “GGUUUUGCCAAGGACGCAGTT against Ngf”, the z-score was 0.124.

Take CGUGAUCCCACAGAUGUAGTT against Csrp3: the z-score is -0.649.

For the sequence GGUUCUCUGAUACCCACUCTT against Mgat4e, the z-score was 0.44.

On to GGUUGUUCACUAGGUCACUTT against Creg2, for which the z-score is 0.591.

Regarding CGCAAGCCUGACAUACUGCTT against Etv3, the z-score was 0.382.

Consider GGUUAUAGGAAGGAAUUGCTT against Krt90, for which the z-score is 2.58 (active).

With CCGUUGAUAUCCACAUGAATT against Plod3, the z-score was 1.97.

Consider GGGUUUUUUUUUCCUUGAATT against Smndc1, for which the z-score was -0.313.

With GGGACACCCUUUGAAGAUGTT against Ube2b, the z-score was -0.314.

For the sequence GGACAUCCAGACCAAUGUCTT against Psmd8, the z-score was 1.1.

Turning to CCUUGGUGGUCUGAAAUAATT against Cyp4a31, the z-score is -0.159.

On to GGACGUGGAAAACCACAGUTT against Nphp4, for which the z-score is 0.0474.

As for GGAUGAAAAGAUUGAACUCTT against Gart, the z-score is 3.22 (active).

In the case of GGAUAUUGCCAGUAAUUAATT against Kif21a, the z-score was 0.212.

For CGGAUAACAAAAGUAGCAATT against Trp53rka, the z-score was 0.276.

GGGACUUUGGGCUAAAUAGTT against Tspan1: the z-score is -1.32.

With GGAUACAUUGAGAAAGACUTT against Tor1aip2, the z-score was 2.43 (active).

As to GGUGGAAGCAAUUUUAAAUTT against Trpc7, the z-score was 0.384.

Regarding GGAAGAGGAGAAGAAAAAGTT against Syf2, the z-score was -1.25.

Consider GCUUGAAGUCUCUUGCUGGTT against Nhlrc2, for which the z-score was 3.53 (active).

Take GGCUUGAAGUUCAUUUAUUTT against Nkiras2: the z-score was -1.03.

On to GGUCACACCCAUAAACUAATT against B630019K06Rik, for which the z-score is -0.167.

In the case of GGCAAUUUUCAGAGAAGUUTT against Fosb, the z-score is -2.08 (active).

On to GGUUCAAGGGCCAGAUCCUTT against Rpl32, for which the z-score is 0.887.

For the sequence GGCUUUCAGUUAUUUGACATT against Zfp709, the z-score is -0.636.

Regarding GGUUUGUGACAUUAUCUGCTT against Wrnip1, the z-score is 2.36 (active).

Consider GGAGCAGGAGAAAAUUUUGTT against Olfr437, for which the z-score is -0.0124.

As for GGUGCUGUGUGAGCUUUCATT against Zfp85os, the z-score was -1.47.

Regarding GCCAUUCACUUAAUUCAGUTT against H2ac8, the z-score is -1.32.

For GGGAAAGAGUUUUACAAACTT against Ttc22, the z-score is 2.74 (active).

On to GGUCCACUUAGUGGCUUAATT against Atp5pb, for which the z-score is -0.227.

For the sequence CCAGUUUAUCACAUAACCUTT against Wasl, the z-score is -0.928.
